According to PubChem BioAssay (NCI):
About 83,000 compounds went through this panel and 20% of them were active in at least one assay; those are over-represented in the sample as a whole.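 Values shown are percent growth following 48 h exposure of cells in 96-well plates to a single concentration of compound; below 10 was considered active.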 Unmarked numbers belong to inactive results. Calls of active or inactive are those of the source.

Experiments:
Assay in all cases: NCI-60 one-dose screen, 48 h (100 = growth as untreated, 0 = no growth, -100 = all killed)
Conditions in all cases: 10 µM unless noted
[1] = tested on: NCI-H23 lung
[2] = tested on: NCI-H226 lung
[3] = tested on: NCI-H322M lung
[4] = tested on: HOP-62 NSCLC
[5] = tested on: NCI-H460 lung
[6] = tested on: HOP-92 NSCLC
[7] = tested on: NCI-H522 lung
[8] = tested on: A549/ATCC NSCLC
[9] = tested on: 786-0 renal
[10] = tested on: COLO 205 colon
[11] = tested on: DU-145 prostate
[12] = tested on: K-562 leukemia
[13] = tested on: MALME-3M melanoma
[14] = tested on: MDA-MB-231 breast
[15] = tested on: RXF 393 renal
[16] = tested on: SF-268 CNS
[17] = tested on: SF-295 CNS
[18] = tested on: SF-539 CNS
[19] = tested on: M14 melanoma

SMILES | growth [1] | growth [2] | growth [3] | growth [4] | growth [5] | growth [6] | growth [7] | growth [8] | growth [9] | growth [10] | growth [11] | growth [12] | growth [13] | growth [14] | growth [15] | growth [16] | growth [17] | growth [18] | growth [19]
CC/C=C\C[C@H](O)C/C=C1/C(=O)C(Cl)=C[C@@H]1C/C=C\CCCC(=O)OC | -43.8% (active) | -10.9% (active) | 31.8% | -27.1% (active) | -31.6% (active) | -31.3% (active) | -67.1% (active) | 4.38% (active) | -40.8% (active) | -61.6% (active) | -67.1% (active) | 2.41% (active) | -9.56% (active) | -55.2% (active) | -62.8% (active) | -35% (active) | -19.6% (active) | -4.69% (active) | -32.4% (active)
C#CCC1(c2ccc(F)c(F)c2)NS(=O)(=O)c2ccccc21 (stereo not given) | 98.1% | 103% | 90.5% | 86.2% | 108% | 106% | 65.5% | 76.9% | 101% | 110% | 107% | 89.4% | 93.7% | 109% | 114% | 102% | 105% | 104% | 107%
COc1cc(-c2csc(NC(=O)c3cc(C(F)(F)F)cc(C(F)(F)F)c3)n2)cc(OC)c1OC | -10.2% (active) | 23.6% | 32.7% | 46.4% | 13.8% | -10.6% (active) | 3.92% (active) | 26.3% | 41.6% | 37.7% | 35% | 14.4% | 3.36% (active) | 41.1% | 56.7% | 35.4% | 33.9% | 56% | 32.3%
NC(=O)c1ccc2c(c1)OCO2 | 89.2% | 98.5% | 107% | 112% | 109% | 90.2% | 91.9% | 105% | 105% | 113% | 108% | 115% | 98.3% | 100% | 94.5% | 97.2% | 96.5% | 104% | 101%
Cc1ccc2c(c1)ncn2-c1ncnc2c1CC(C)c1ccccc1N2C (stereo not given) | 24% | 54.2% | 61.3% | 33.9% | 3.26% (active) | 24% | -22.8% (active) | 23.5% | 24.9% | -33.4% (active) | 11.8% | 7.17% (active) | 49.3% | 26.9% | 72% | 19.9% | 13.3% | 4.79% (active) | 19.7%
CC(=O)c1cc(C(=O)c2ccc3c(c2)Sc2ccccc2N3)c2cc(C)ccn12 | 16.5% | 56.6% | 35.1% | 21.1% | 1.02% (active) | 42.6% | -47.9% (active) | 14.5% | 9.68% (active) | -62.2% (active) | 0.638% (active) | 5% (active) | 68.2% | 3.24% (active) | 49.3% | 22.1% | -1.7% (active) | -32.5% (active) | 17.2%
O=C(/C=C/CN1CCOCC1)Nc1cc2c(Nc3cccc(Cl)c3F)ncnc2cc1OCCOC(F)F | 85.4% | 80.1% | 4.9% (active) | 70.5% | 93% | 18.9% | 6.03% (active) | 52.7% | 53.4% | 95.1% | 49.5% | 76% | 64.4% | 68.6% | 68.4% | 65.2% | 81.2% | 81.4% | 94.3%
CCSc1nnc(Nc2ccc(C(C)C)cc2)s1 | 79.3% | 75% | 97.6% | 91.5% | 97.5% | 92.7% | 87.2% | 86.5% | 86% | 86.9% | 105% | 51.8% | 90.7% | 92.5% | 28% | 112% | 91.1% | 90.4% | 95.7%
C=C1C(=O)O[C@H]2[C@H]1CC/C(COC(=O)NCc1ccc(OC)cc1)=C\CC[C@@]1(C)O[C@@H]21 | 74.2% | 64.5% | 84.6% | 67.5% | 77.7% | 63.3% | -55.5% (active) | 69.1% | 15.6% | -17.7% (active) | 33.5% | 14% | 98.3% | 60.9% | 15% | 55.5% | 96.2% | 50.2% | 32.9%
C[N+](C)(C)c1ccc(CC2c3ccccc3-c3ccccc32)cc1 | 78.5% | 82.2% | 87.8% | 38.9% | 87.3% | 28.8% | 59.9% | 62% | 73.9% | 59.8% | 101% | 70.6% | 74.9% | 74.7% | 103% | 42.4% | 79.1% | 25.5% | 75.4%
O=[N+]([O-])c1cccc(-c2cc(-c3cc(Br)ccc3O)[nH]n2)c1 | 28.5% | 52.6% | 24.4% | 25.2% | 7.48% (active) | 4.45% (active) | 15.1% | 21.7% | 27.2% | 17.6% | 35.1% | 12.4% | 5.27% (active) | 27% | 58.1% | 23.6% | 40.4% | 34% | 35.6%
C=C1C(=O)O[C@H]2[C@H]1CC/C(COC(=O)NCCc1ccc(Br)cc1)=C\CC[C@@]1(C)O[C@@H]21 | 62.6% | 13.2% | 85.4% | 54.6% | 61.2% | 33.6% | -52.1% (active) | 77.8% | -52.9% (active) | -25.3% (active) | -33.6% (active) | 5.94% (active) | 73.7% | -33.4% (active) | -35.3% (active) | 42.4% | 86.5% | 20.2% | 19.9%
O=C1NCC(c2cc3ccccc3[nH]c2=O)Nc2ccccc21 (stereo not given) | 97.4% | 98.4% | 100% | 90.6% | 105% | 104% | 88.6% | 92.4% | 100% | 107% | 111% | 90.2% | 96.8% | 97.9% | 90.7% | 99.9% | 106% | 96.5% | 101%
O=C(OCCCCOC(=O)n1cnc2ccccc21)n1cnc2ccccc21 | 99.7% | 97.4% | 105% | 98.3% | 103% | 88.8% | 91.3% | 92.5% | 105% | 103% | 105% | 101% | 101% | 94.7% | 107% | 98.8% | 98.3% | 102% | 102%
CCN(CC)CCSc1c2ccc(Cl)cc2nc2ccc(OC)cc12 | 87.1% | 100% | 105% | 75.9% | 102% | 82.3% | -24.9% (active) | 74% | 67.6% | 26.8% | -38% (active) | 9.42% (active) | 101% | 51.9% | 116% | 96.7% | 105% | 99.6% | 79%
